# The list is not random: actives were taken first. Their share in the collection is about 3.8%.
# Ecoli rRNA inh – selective bacterial rRNA inhibition in E. coli. 1.6% of 350,000 active. E. coli WT GFP vs humanized-ribosome RFP mutants, fluorescence, 24 h; stronger effect = lower value; DMSO median 0, no signal -100. GFP signal change (wild-type ribosome), % (test concentration not listed). AID 720706;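 active means significant combined selectivity score with lowered wild-type GFP, culture density cut under 30%, mutant RFP and density less affected; inactive means any of these conditions unmet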
# ADAM17 inh – ADAM17 inhibition, QFRET primary screen | P78536 | inhibition, % at 6.95 µM | 0.83% of 370,000 active | AID 720648 | recombinant ADAM17, EDANS/DABCYL FRET peptide cleavage;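 active means inhibition above the mean of compounds lying between control limits plus 3 SD, set per campaign, cut at about 8.5% in these data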;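 further: 0% = DMSO-only wells as the low control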
# FGF22 binding – binders of recombinant human FGF22 by thermal shift | SYPRO orange fluorescence; percent of sucrose octasulfate shift, DMSO zero | AID 651658 | activity (Tm shift, normalised), % at 9.99 µM | 1.5% of 340,000 active;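 active means mean Tm shift, scaled 0 neutral to 100 positive control, at about 1.3% or above, every replicate too, limit read from the data; inconclusive means no clear call, values can overlap the other calls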
# proKLK7 act – activators of human kallikrein-7 zymogen. P49862. purified proKLK7, EDANS-DABCYL substrate fluorescence; 100% is mature enzyme control, 0% vehicle. activation, % at 7 µM. 0.9% of 370,000 active;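 active means activation above the mean of all tested compounds plus 3 SD, computed per campaign excluding outliers beyond control limits, cut at about 13% in these data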
# ADAM10 inh – inhibitors of human ADAM10; O14672; recombinant ADAM10, EDANS/DABCYL FRET peptide cleavage, 3 h; inhibition, % at 7 µM; 0.62% of 370,000 active; AID 720582;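 active means inhibition above a per-campaign cutoff equal to the mean of compounds falling between control-based bounds plus 3 SD, cut at about 20% in these data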;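 further: 0% = DMSO wells while the 100% control is not disclosed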
# AID977621 – wild-type E. coli growth inhibition versus H69 humanized strain – H69 mutant RFP, wild-type GFP, cherry-pick, dose response; shares compounds with Ecoli rRNA inh; fluorescence, 24 h; activity change, negative = inhibition at 50 µM; 1,900 tested, under 10 active; AID 977621;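 active means Wild-type ribosome reporter drop at least double the humanized mutant ribosome reporter drop, growth loss under a set limit; inconclusive means no clear call, values can overlap the other calls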;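 further: wild-type GFP and H69 mutant RFP strains grown together 50/50 in each well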
# AID977628 – E. coli growth inhibition, wild-type GFP versus h24 humanized RFP strain, dose response, h24 mutant RFP vs wild-type GFP, cherry-pick; shares compounds with Ecoli rRNA inh; E. coli WT GFP strain growth, fluorescence, 24 h; activity change, negative = inhibition at 50 µM; 1,900 tested, under 10 active; AID 977628;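 active means compound lowering the normal-ribosome reporter at least twice as much as the humanized-ribosome reporter, growth loss under a set limit; inconclusive means no clear call, values can overlap the other calls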;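 further: wild-type GFP and h24 humanized RFP strains co-cultured 1 to 1 per well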
# Numbers without * were called inactive; ? = inconclusive; / = no result shown.
SMILES,Ecoli rRNA inh,ADAM17 inh,FGF22 binding,proKLK7 act,ADAM10 inh,AID977621,AID977628
C[C@H]1CN([C@@H](C)CO)C(=O)c2cc(C3=CCCC3)cnc2O[C@H]1CN(C)C,1,/,0,/,/,/,/
N#Cc1nc(-c2ccco2)oc1NCc1ccccc1Cl,-27*,-52,0,0,-116,-4.4,-12
C[C@H]1CN([C@@H](C)CO)C(=O)c2cc(C#CCN(C)C)cnc2O[C@H]1CN(C)C(=O)c1cccc(F)c1,3,/,0,/,/,/,/
O=C(O)CC(CC(=O)Nc1ccc2ccccc2n1)c1ccccc1 (centres undefined),-20*,1,0,0,8,-3.8,-1.7
O=C(Nc1cccc(F)c1)N1C[C@H]2[C@@H](c3ccccc31)[C@H](CO)N2C(=O)c1ccccn1,1,/,0,/,/,/,/
CCOC(=O)C1CCN(C(=O)Nc2ccc3snnc3c2)CC1,-34,-13,0,0,-30,/,/
C[C@@H]1CCCCO[C@H](CN(C)Cc2ccc3c(c2)OCO3)[C@H](C)CN([C@@H](C)CO)C(=O)c2cc(NC(=O)C3CCCCC3)ccc2O1,1,/,0,/,/,/,/
CNC(=O)C1=C[C@H](c2csc3ccccc23)C[C@H](OCc2ccc(CO)cc2)O1,/,/,0,/,/,/,/
COC(=O)c1sccc1NC(=O)CNC(=O)c1ccccc1,-23*,-5,0,0,-5,-15,-14
O=C(c1cc(C(=O)N2CCOCC2)c2nc3ccccc3n2c1)c1cc(Cl)cc(Cl)c1O,-18*,-4,1,0,-4,/,?
O=c1c(-c2ccccc2)c(O)nc2ccccn12,3,-8,0,0,-29,/,/
CO[C@@H]1CN(C)C(=O)c2ccc(NC(=O)CC(F)(F)F)cc2OC[C@@H](C)N(S(=O)(=O)c2cn(C)cn2)C[C@@H]1C,3,/,0,/,/,/,/
O=C1N=C(N2CCOCC2)S/C1=C\c1cccs1,0,2,0,0,-1,/,/
C=CCNC(=O)c1ccccc1CCc1ccccc1,-26*,-6,0,0,0,4.9,-3.4
C[C@@H]1CN([C@H](C)CO)C(=O)c2cc(NC(=O)c3ccccc3)ccc2O[C@@H](C)CCCCO[C@H]1CN(C)Cc1ccc2c(c1)OCO2,2,/,0,/,/,/,/
Cc1cccc(S(=O)(=O)N2C[C@H](O)COC[C@@H]3O[C@H](CC(=O)Nc4ccc(-c5ccccc5)cc4)CC[C@H]32)c1,-1,/,0,/,/,/,/
COCC(=O)Nc1ccc2c(c1)OC[C@@H](C)N(CC1CCCCC1)C[C@@H](C)[C@H](OC)CN(C)C2=O,0,/,/,/,/,/,/
CCN(c1ccccc1)S(=O)(=O)c1ccc(OC)c(NC(=O)C2CC(=O)N(Cc3ccccc3)C2)c1 (centres undefined),-31*,1,0,1,3,/,?
C[C@@H]1CCCCO[C@@H](CN(C)C(=O)c2ccncc2)[C@H](C)CN([C@@H](C)CO)C(=O)c2cc(NC(=O)C3CCCCC3)ccc2O1,-1,/,/,/,/,/,/
Cc1cccc(C)c1-n1nnnc1C1(C)CCC(=O)N1Cc1cccs1 (centres undefined),-21*,-3,1,0,-6,-26,/
Cc1ccc(S(=O)(=O)Nc2ccccc2CNc2cccc(C)n2)cc1,-16*,5,0,-1,8,-15,?
COc1ccc(NC(=O)N(C)C[C@@H]2Oc3ncc(C#CCN(C)C)cc3C(=O)N([C@H](C)CO)C[C@H]2C)cc1,-1,/,0,/,/,/,/
C[C@H](NC(=O)C[C@@H]1CC[C@H](NC(=O)C2CCOCC2)[C@@H](CO)O1)c1ccccc1,1,/,0,/,/,/,/
CCCC#Cc1cnc2c(c1)C(=O)N([C@H](C)CO)C[C@H](C)[C@H](CN(C)C(=O)CCN1CCCCC1)O2,/,/,0,/,/,/,/
